Measurements as given in PubChem BioAssay (NCATS).
“And” between values parts separate entries of the source, which are not always exact repeats. Identical values can stand only once. Records with an inconclusive call do not appear. Where a call stands in place of a potency, no number is given. The source holds several records for some structures; these can differ, active in one and inactive in another. The source made the active and inactive calls. Unless noted, calls follow the shape of the dose curve; as a rule, active = well fitted curve in the direction sought with a large enough effect; inconclusive = small, poorly fitted or top-dose-only effect, or another doubt; inactive = no such curve, though single readings can be large; an effect the other way counts as inactive or inconclusive.

What was measured:
[1] = molecular target: Glucocorticoid receptor (Homo sapiens) (UniProt P04150); assay: GR-GFP Redistribution (AID 450;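 active = compounds whose dose series gives a full or clear partial fitted curve of increased nuclear translocation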; also: potency is read from the fitted curve at half-maximal effect); conditions: U2OS GR-GFP nuclear translocation, laser cytometry, 2 h
Chain of Glucocorticoid receptor (Homo sapiens) (P04150 whole entry, looked up, the tested form may be a part): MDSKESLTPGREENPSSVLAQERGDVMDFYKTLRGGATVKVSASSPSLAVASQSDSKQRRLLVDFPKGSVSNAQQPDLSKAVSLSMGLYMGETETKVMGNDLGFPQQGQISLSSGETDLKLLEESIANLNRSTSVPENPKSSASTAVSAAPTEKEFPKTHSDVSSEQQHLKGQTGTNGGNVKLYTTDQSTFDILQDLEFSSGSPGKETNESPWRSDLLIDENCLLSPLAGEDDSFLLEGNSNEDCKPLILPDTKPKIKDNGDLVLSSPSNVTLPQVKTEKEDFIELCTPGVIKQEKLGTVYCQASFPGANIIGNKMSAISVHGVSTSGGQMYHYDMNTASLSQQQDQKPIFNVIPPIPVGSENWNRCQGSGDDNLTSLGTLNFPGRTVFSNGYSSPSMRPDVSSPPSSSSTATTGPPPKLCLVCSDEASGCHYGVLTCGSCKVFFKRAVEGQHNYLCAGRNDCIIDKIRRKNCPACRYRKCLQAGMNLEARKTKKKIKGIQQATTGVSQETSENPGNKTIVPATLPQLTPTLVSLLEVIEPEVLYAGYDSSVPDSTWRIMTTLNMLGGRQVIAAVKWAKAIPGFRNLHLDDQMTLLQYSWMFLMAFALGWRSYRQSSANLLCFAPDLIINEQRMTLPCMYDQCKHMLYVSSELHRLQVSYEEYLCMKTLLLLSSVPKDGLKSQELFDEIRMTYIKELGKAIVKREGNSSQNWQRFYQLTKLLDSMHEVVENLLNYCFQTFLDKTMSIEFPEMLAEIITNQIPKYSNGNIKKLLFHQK

[2] = molecular target: Glucocorticoid receptor (Homo sapiens) (UniProt P04150); assay: GR-EFC Redistribution (AID 451; calls by dose curve; also: potency is read from the fitted curve at half-maximal effect); conditions: CHO-K1 GR-EFC translocation, beta-gal luminescence, 2 h
Outline: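 CHO-K1 cells stably expressing nuclear-localized β-gal enzyme acceptor and GR fused C-terminally to the enzyme donor fragment; ligand-driven nuclear translocation restores β-gal by complementation. Compounds titrated up to 46 uM final, 2 h at 37 °C; luminescence read.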

[3] = molecular target: Mitogen-activated protein kinase 10 (Mus musculus) (UniProt Q61831); assay: JNK3 AlphaScreen Assay (AID 530; active = well fitted curve in either direction with a large enough effect, not every such curve was filed as active;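 also: kinase came from lysate of stimulated human HepG2 cells; signal reports phosphorylation of biotinylated GST-cJun 1-79 at Ser73 with 10 µM ATP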)
Outline: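 Phosphorylation of biotinylated GST-cJun(1-79) at Ser73 is measured by AlphaScreen proximity luminescence. Enzyme is JNK3 in HepG2 lysates activated with interleukin-1beta and tumor necrosis factor alpha; ATP is 10 uM final.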

[4] = qHTS Assay for Lipid Storage Modulators (AID 1519; calls by dose curve); conditions: Drosophila S3 cells, BODIPY lipid droplet/cell ratio, laser cytometry, cells loaded with oleic acid; for activity change, negative = inhibition: at 57.5 µM (top of the series)
Outline: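 Cells seeded at 5,000 per well were treated with compounds over a concentration series and loaded with oleic acid (400 uM, as added). Lipid droplet fluorescence (488 nm excitation, 500-530 nm channel) was read by laser-scanning cytometry and normalized to 20 uM Triacsin C.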

[5] = molecular target: Ubiquitin carboxyl-terminal hydrolase 1 (Homo sapiens) (UniProt O94782); assay: Inhibitors of USP1/UAF1: Pilot qHTS (AID 504865);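 also: rhodamine fluorescence freed from ubiquitin-rhodamine substrate followed over time; top concentration of the series differs between compounds; nearly all actives have a fitted effect of over 35% in size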
Chain of Ubiquitin carboxyl-terminal hydrolase 1 (Homo sapiens) (O94782 whole entry, looked up): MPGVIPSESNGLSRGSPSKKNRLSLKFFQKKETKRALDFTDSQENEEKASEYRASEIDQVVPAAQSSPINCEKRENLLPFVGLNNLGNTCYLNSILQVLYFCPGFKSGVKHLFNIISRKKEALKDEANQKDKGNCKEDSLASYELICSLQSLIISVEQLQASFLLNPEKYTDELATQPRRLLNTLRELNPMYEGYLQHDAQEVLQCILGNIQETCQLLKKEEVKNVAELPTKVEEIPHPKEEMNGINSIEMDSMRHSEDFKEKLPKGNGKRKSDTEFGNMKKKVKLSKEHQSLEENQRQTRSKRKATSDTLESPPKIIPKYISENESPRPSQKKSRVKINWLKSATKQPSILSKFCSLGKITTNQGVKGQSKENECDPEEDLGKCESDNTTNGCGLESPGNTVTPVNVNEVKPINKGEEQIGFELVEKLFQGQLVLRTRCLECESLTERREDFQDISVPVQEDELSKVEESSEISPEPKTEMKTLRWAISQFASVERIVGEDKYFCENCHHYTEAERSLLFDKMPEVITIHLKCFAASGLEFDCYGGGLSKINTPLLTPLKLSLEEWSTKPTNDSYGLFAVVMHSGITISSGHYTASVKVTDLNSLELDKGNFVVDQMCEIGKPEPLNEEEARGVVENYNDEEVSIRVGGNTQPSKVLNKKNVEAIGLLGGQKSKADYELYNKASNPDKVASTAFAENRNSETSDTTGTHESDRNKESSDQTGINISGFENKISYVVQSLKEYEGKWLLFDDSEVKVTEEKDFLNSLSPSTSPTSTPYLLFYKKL
Outline: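 In 50mM HEPES pH 7.8 containing 0.5mM EDTA, 1mM TCEP, 0.1 mg/ml BSA and 0.01% Tween-20, 1nM USP1/UAF1 is exposed to compound for 15 min, then Ub-Rho (150nM final) is added and fluorescence is read over time.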

[6] = molecular target: DNA dC->dU-editing enzyme APOBEC-3G (Homo sapiens) (UniProt Q9HC16); assay: qHTS for inhibitors of Vif-A3G interactions: Validation (AID 588379)
Chain of DNA dC->dU-editing enzyme APOBEC-3G (Homo sapiens) (Q9HC16 whole entry, looked up): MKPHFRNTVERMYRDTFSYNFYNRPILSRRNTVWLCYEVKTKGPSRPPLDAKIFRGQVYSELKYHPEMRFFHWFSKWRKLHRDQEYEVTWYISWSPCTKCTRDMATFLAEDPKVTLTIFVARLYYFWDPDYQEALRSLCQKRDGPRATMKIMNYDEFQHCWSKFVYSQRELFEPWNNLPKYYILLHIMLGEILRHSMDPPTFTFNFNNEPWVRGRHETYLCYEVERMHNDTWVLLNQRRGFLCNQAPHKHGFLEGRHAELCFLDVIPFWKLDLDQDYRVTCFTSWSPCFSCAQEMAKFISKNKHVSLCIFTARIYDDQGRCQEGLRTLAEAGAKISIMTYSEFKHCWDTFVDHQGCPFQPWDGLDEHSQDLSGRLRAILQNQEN
Outline: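 Yellow fluorescence (Ex 488, Em 500-530) of Vif-coexpressing HeLa A3G-eYFP cells, scanned by Acumen cytometer, reports blocked A3G degradation. Cells plated at 700/well overnight at 37 deg C before compound addition, then a further overnight compound incubation at 37 deg C.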

[7] = tested on: Zika virus NS2B-NS3 protease; assay: Primary screen GU AMC qHTS for Zika virus inhibitors (AID 1347154); also: nearly all actives have a fitted effect of over 70% in size
Outline: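 Unlinked Zika NS2B hydrophilic domain/NS3 protease domain noncovalent complex (25 nM final) in 10 mM Tris-HCl pH 8.0, 0.01% Tween 20, with AMC peptide substrate. Fluorescence (ex 340, em 450 nm) change over 15 min, room temperature; percent inhibition fitted to 4-parameter Hill equation.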

[8] = Primary qHTS for small molecule stabilizers of the endoplasmic reticulum resident proteome: Secreted ER Calcium Modulated Protein (SERCaMP) assay (AID 1508630)
Outline: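 The SH-SY5Y reporter protocol was run at 3 concentrations up to 38.3 uM (primary) or 11 concentrations (follow-up): 16 h compound, 100 nM thapsigargin for 4 h, then extracellular luciferase luminescence.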

[9] = molecular target: Cytochrome P450 1A2 (Homo sapiens) (UniProt P05177); assay: p450-cyp1a2 (AID 410; calls by dose curve; also: potency is read from the fitted curve at half-maximal effect)
Chain of Cytochrome P450 1A2 (Homo sapiens) (P05177 whole entry, looked up): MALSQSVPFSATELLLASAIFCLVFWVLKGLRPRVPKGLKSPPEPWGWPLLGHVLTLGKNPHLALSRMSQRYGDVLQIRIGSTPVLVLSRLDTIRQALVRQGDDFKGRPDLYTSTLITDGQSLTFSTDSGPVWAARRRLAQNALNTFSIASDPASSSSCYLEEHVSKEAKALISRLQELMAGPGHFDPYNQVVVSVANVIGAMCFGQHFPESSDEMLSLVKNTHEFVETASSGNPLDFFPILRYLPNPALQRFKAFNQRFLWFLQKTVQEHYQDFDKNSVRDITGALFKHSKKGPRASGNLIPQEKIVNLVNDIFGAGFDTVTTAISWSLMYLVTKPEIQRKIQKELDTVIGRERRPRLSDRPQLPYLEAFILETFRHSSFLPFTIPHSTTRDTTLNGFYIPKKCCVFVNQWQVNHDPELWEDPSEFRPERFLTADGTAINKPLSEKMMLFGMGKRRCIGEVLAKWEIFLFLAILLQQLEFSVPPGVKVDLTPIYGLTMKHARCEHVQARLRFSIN
Outline: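 Luminescent demethylation readout: Luciferin-ME (100uM, equal to Km) turned over by 20nM CYP1A2 for 60 min at room temperature after NADPH regeneration addition, following 10 min compound preincubation. Normalization used 57 uM furafylline as full inhibition.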

[10] = molecular target: 3',5'-cyclic-AMP phosphodiesterase 4B (Homo sapiens) (UniProt Q07343); assay: qHTS Assay for Inhibitors of PDE-IV (AID 607; active = well fitted activation curve with a large enough effect in the main read-out, with a control signal flat, not every such curve was filed as active)
Chain of 3',5'-cyclic-AMP phosphodiesterase 4B (Homo sapiens) (Q07343 whole entry, looked up): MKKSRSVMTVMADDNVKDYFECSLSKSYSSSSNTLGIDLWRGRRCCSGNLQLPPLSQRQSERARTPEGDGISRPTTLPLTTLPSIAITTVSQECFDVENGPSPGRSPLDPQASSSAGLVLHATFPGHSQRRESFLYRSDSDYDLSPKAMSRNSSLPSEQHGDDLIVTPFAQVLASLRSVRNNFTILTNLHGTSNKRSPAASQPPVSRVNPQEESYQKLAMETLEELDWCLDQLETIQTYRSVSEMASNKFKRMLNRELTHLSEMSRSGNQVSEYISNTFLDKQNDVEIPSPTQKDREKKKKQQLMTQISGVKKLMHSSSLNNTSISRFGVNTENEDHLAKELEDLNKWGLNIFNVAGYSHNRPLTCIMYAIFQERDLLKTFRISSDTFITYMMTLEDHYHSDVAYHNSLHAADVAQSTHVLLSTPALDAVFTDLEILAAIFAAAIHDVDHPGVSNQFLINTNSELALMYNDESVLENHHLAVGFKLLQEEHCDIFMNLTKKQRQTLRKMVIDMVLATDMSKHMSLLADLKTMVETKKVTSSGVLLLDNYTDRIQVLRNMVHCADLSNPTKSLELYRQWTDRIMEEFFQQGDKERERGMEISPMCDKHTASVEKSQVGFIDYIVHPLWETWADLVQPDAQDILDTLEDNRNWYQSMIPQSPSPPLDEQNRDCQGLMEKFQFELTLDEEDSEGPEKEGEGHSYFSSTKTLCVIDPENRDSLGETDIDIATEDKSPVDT
Outline: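 Live HEK293 cells with a modified cyclic nucleotide-gated (CNG) channel report intracellular cAMP via membrane-potential dye fluorescence (ex 535/em 590 nm). Endogenous PDE-IV was targeted. Compounds were tested at up to 22.9 uM final; RO 20-1724 100 uM served as control.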

[11] = molecular target: Cytochrome P450 3A4 (Homo sapiens) (UniProt P08684); assay: qHTS Assay for Activators of Cytochrome P450 3A4 (AID 885); also: nearly all actives have a fitted effect of over 65% in size
Chain of Cytochrome P450 3A4 (Homo sapiens) (P08684 whole entry, looked up): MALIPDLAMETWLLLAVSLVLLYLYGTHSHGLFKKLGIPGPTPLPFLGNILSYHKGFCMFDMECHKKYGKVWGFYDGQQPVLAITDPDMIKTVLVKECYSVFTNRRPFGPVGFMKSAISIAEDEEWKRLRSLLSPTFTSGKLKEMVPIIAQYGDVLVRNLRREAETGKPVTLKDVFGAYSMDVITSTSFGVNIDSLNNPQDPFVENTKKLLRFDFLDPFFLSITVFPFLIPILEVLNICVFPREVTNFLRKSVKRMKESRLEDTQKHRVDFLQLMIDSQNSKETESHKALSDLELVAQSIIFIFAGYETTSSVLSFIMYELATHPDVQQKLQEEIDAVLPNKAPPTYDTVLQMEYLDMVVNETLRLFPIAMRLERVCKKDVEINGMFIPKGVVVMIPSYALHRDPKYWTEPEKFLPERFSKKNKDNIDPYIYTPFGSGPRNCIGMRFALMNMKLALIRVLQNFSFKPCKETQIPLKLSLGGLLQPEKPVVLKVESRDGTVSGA
Outline: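 Using 20nM recombinant human CYP3A4 in potassium phosphate (200mM), substrate Luciferin-PPXE at 25uM, luminescent luciferin detection followed a 60-min RT NADPH reaction; data scaled to 57 uM ketoconazole.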

[12] = molecular target: Cytochrome P450 2D6 (Homo sapiens) (UniProt P10635); assay: qHTS Assay for Inhibitors and Substrates of Cytochrome P450 2D6 (AID 891); also: potency is read from the fitted curve at half-maximal effect; nearly all actives have a fitted effect of over 60% in size
Chain of Cytochrome P450 2D6 (Homo sapiens) (P10635 whole entry, looked up): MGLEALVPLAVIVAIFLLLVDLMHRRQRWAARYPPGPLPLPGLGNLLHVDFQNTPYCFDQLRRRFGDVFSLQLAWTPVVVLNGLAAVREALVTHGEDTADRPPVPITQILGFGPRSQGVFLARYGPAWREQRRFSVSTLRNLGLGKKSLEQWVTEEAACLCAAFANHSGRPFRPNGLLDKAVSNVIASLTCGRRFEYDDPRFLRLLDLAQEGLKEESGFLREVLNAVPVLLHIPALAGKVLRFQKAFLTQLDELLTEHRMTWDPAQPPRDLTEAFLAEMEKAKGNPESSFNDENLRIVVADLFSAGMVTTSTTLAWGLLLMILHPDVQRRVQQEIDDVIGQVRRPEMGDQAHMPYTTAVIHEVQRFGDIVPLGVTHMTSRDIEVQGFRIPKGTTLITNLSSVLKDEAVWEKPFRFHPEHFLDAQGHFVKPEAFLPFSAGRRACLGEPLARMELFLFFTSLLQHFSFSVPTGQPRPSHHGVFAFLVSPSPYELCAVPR
Outline: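 Luminescent read-out of luciferin formed by 5 nM human CYP2D6 demethylating 30 uM Luciferin-ME EGE (Km level) over 60 min at room temperature after NADPH regeneration addition. Data normalized to full inhibition by 1.43 uM quinidine.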

[13] = molecular target: Cytochrome P450 2C19 (Homo sapiens) (UniProt P33261); assay: qHTS Assay for Inhibitors and Substrates of Cytochrome P450 2C19 (AID 899); also: potency is read from the fitted curve at half-maximal effect; nearly all actives have a fitted effect of over 60% in size
Chain of Cytochrome P450 2C19 (Homo sapiens) (P33261 whole entry, looked up): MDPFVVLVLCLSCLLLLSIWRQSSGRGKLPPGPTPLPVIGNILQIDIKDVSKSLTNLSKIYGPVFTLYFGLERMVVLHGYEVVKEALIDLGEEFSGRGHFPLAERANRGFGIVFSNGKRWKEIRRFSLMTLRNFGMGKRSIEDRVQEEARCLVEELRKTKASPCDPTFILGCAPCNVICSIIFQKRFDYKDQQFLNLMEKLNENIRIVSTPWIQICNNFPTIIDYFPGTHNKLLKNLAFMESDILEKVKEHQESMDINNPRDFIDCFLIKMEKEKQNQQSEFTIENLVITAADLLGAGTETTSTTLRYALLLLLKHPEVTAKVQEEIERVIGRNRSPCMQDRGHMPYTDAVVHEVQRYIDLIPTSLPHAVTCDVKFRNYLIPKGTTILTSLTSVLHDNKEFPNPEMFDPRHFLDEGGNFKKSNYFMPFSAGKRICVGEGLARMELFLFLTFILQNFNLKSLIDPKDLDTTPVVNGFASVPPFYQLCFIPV
Outline: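 In 50mM KPO4, the reaction held 5nM enzyme and KM-level (10uM) Luciferin-H EGE; it ran 60 min at 37C after NADPH regeneration and a 10 min compound preincubation. Luminescence values were scaled to 57uM ketoconazole as complete inhibition.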

[14] = measured here: cell count channel max response
[15] = measured here: lipid channel max response

SMILES	Potency [1]	Potency [2]	Potency [3]	activity change, negative = inhibition [4]	max response [4, 14]	max response [4, 15]	Potency [5]	Potency [6]	Potency [7]	Potency [8]	Potency [9]	Potency [10]	Potency [11]	Potency [12]	Potency [13]
O=C(O)/C=C1\CCCc2ccccc2[C@H]1O	> 46 µM (inactive)	> 46 µM (inactive)	inactive	4.3% (inactive)	20.5%	25.8%	inactive	inactive	inactive	inactive	–	–	–	–	–
COc1cc(N)c(Cl)cc1C(=O)OCCCN1CCCCC1	> 46 µM (inactive)	> 46 µM (inactive)	inactive	2.57% (inactive)	19.2%	21.4%	–	–	inactive	inactive	inactive	inactive	inactive	0.126 µM (active)	–
N[C@@H](Cn1cc(F)c(=O)[nH]c1=O)C(=O)O	> 46 µM (inactive)	> 46 µM (inactive)	inactive	-2.96% (inactive)	17.5%	14.7%	inactive	inactive	inactive	inactive	–	–	–	–	–
CCS(=O)(=O)N(C)[C@@H]1c2cc(C#N)ccc2OC(C)(C)[C@H]1O	> 46 µM (inactive)	> 46 µM (inactive)	inactive	2.68% (inactive) and 2.28% (inactive)	17.8% and 15.2%	22.1% and 18.9%	inactive	inactive	inactive	inactive	20 µM (active) and inactive	inactive	inactive	–	–
N#Cc1cc2[nH]c(=O)c(=O)[nH]c2cc1[N+](=O)[O-]	> 46 µM (inactive)	> 46 µM (inactive)	inactive	2.55% (inactive)	12.9%	17.2%	–	inactive	inactive	inactive	31.6 µM (active)	–	–	–	–
OC[C@@H]1O[C@@H](n2cnc3c(N[C@H]4CCC[C@@H]4O)ncnc32)[C@H](O)[C@H]1O	> 46 µM (inactive)	> 46 µM (inactive)	inactive	3.72% (inactive)	-18.9%	-17.5%	inactive	inactive	inactive	inactive	–	–	–	–	–
CC(=O)ON(C(C)=O)S(=O)(=O)c1ccc(Cl)cc1	> 46 µM (inactive)	> 46 µM (inactive)	inactive	-5.19% (inactive)	-20.7%	-23.7%	–	–	inactive	inactive	inactive	inactive	–	–	–
C[C@@](N)(C(=O)O)c1ccc(S(=O)(=O)O)cc1	> 46 µM (inactive)	> 46 µM (inactive)	inactive	-0.133% (inactive)	9.59%	13.8%	inactive	–	inactive	inactive	inactive	inactive	–	–	–
NC1(C(=O)O)C[C@H](C(=O)O)[C@H](C(=O)O)C1 (stereo partly specified)	> 46 µM (inactive)	> 46 µM (inactive)	inactive	1.98% (inactive)	12.8%	14.8%	–	inactive	inactive	inactive	inactive	inactive	–	–	0.398 µM (active)
O=C1C(c2ccccn2)=[N+]([O-])c2ccccc21	> 46 µM (inactive)	> 46 µM (inactive)	inactive	3.2% (inactive)	20%	22.9%	–	inactive	inactive	inactive	0.158 µM (active)	–	–	–	–
Cc1ccccc1N=C(N)Nc1ccccc1C	–	> 46 µM (inactive)	inactive	3.82% (inactive)	2.46%	7.24%	inactive	inactive	inactive	inactive	inactive	–	–	–	–
C[C@H](NC[C@H](O)CP(=O)(O)CC1CCCCC1)c1ccc(Cl)c(Cl)c1	> 46 µM (inactive)	> 46 µM (inactive)	inactive	4.93% (inactive)	9.04%	17.2%	inactive	inactive	inactive	inactive	39.8 µM (active)	inactive	inactive	–	–
NC(=O)CCCCn1ccc(NC(N)=NCC(F)(F)F)n1	> 46 µM (inactive)	> 46 µM (inactive)	inactive	1.74% (inactive)	5.7%	6.79%	inactive	inactive	inactive	inactive	–	–	–	–	–
CCCCCCCCCC(=O)O[C@H](CC(=O)O)C[N+](C)(C)C	> 46 µM (inactive)	> 46 µM (inactive)	inactive	3.92% (inactive)	-0.114%	-1.87%	inactive	inactive	inactive	inactive	–	–	–	–	–
NC(=O)C[C@H](NC(=O)Cc1ccc(O)cc1O)C(=O)O	> 46 µM (inactive)	> 46 µM (inactive)	inactive	-1.96% (inactive)	-23.7%	-24%	–	inactive	inactive	inactive	inactive	–	–	–	–
